40 compounds from PubChem BioAssay (Tox21) can be followed below.

Results filed as inconclusive are left out. Entries that show only a call come without a potency. Values without a mark were called inactive. Activity calls are given as the source filed them. Calls come from the whole dose curve; as a rule, active = well fitted cell-killing curve with a large enough effect in the repeat runs; inconclusive = weak or mixed curves, or effect the other way; inactive = flat fitted curve, though single readings scatter.
Potency is the fitted concentration of half-maximal effect.

This assay is described as follows: qHTS RealTime-Glo MT Cell Viability Assay in HEK293 cells - 24 hour (AID 1224886). For activity change, negative = cytotoxicity: top concentration of the series differs between compounds. Note: nearly all actives have a fitted effect of over 50% in size. To be noted: RealTime-Glo luminescence; series mostly up to 76.8 µM. From the text: National Center for Advancing Translational Sciences [NCATS]
NIH Chemical Genomics Center [NCGC]
U.S. Environmental Protection Agency [EPA]
National Institutes of Environmental Health Sciences [NIEHS]
National Toxicology Program [NTP]
U.S. Food and Drug Administration [FDA]
Measure of cell viability is critical in the cell-base assay. Analysis of cell viability is necessary for the characterization of cell responses to cytotoxic drugs and environmental stress. A RealTime-Glo MT Cell Viability Assay to monitor cell viability in real time of continues cell culture during 40 hours of compound treatment was used to screen Tox21 10K library compounds in Hek293 cells. The RealTime-Glo MT Cell Viability Assay is a nonlytic, homogeneous, bioluminescent method to measure cell viability in real time using a simple, plate-based method. The assay involves adding NanoLuc luciferase and a cell-permeant prosubstrate to cells in culture. Viable cells reduce the proprietary prosubstrate to generate a substrate for NanoLuc luciferase. This substrate diffuses from cells into the surrounding culture medium, where it is rapidly used by the NanoLuc Enzyme to produce a luminescent signal. The signal correlates with the number of viable cells, making the assay well suited for cytotoxicity studies.
Tox21 Assay Protocol Summary:
The mixture of Hek293 cell suspension and reagents were dispensed at 600cells/6 ul/well in 1536-well tissue culture treated black solid bottom plates using a Multidrop dispenser. After the assay plates were incubated at a 37 C/5% CO2 incubator for 5 hours, 23 nL of compounds dissolved in DMSO, positive and negative controls was transferred to the assay plate by a pintool work station. The plates were incubated at 37 C for 40 hours. The luminescence intensity were measured at 0h, 8h, 16h, 24h, 32h and 40h time points using ViewLux plate reader during compound treatment.
On the technique in general: qHTS replaces the single test concentration by a dilution series.
`CCNS(=O)(=O)c1ccc(C)cc1`: the Potency result was “inactive”.
For `CO[Si](C)(OC)c1ccccc1`, the Potency entry was “inactive”.
Still for that read-out and setting: the entry for `CC(=O)C1CCCCC1=O` (stereo not given) is “inactive”.
Same read-out and setting: next, `Nc1ccccn1`: “inactive”; `CCOC(=O)c1ccccc1`: “inactive”.
Still for that read-out and setting: next, `CCN(Cc1ccccc1)c1ccccc1`: 21.6 µM (active); `CCCCCCCCCCCCCCCCCCO`: “inactive”.
In the case of `CN(C)C(=O)Oc1cccc([N+](C)(C)C)c1`, the Potency entry was “inactive”.
As to `C=CCOCC(O)CO` (stereo not given), the Potency result was “inactive”.
Turning to `CC(=O)Oc1cccc(C)c1`, the Potency result was “inactive”.
Turning to `C=CC(C)(CCC=C(C)C)OC(=O)CC` (stereo not given), the Potency entry was “inactive”.
As to `CCCCCCC1CCC(=O)O1` (stereo not given), the Potency entry is “inactive”.
With `O=C(CO)[C@@H](O)[C@H](O)[C@@H](O)CO`, the Potency entry is “inactive”.
Regarding `C[C@@H]1C[C@H]2[C@@H]3C[C@H](F)C4=CC(=O)C(Cl)=C[C@]4(C)[C@@]3(F)[C@@H](O)C[C@]2(C)[C@@]1(O)C(=O)CO`, the Potency result was “inactive”.
The same measure, in the same setting: next, `CCCCc1ccc2c(n1)[C@@H](c1ccc(OC)cc1C[C@H](C)C(=O)O)[C@H](C(=O)O)[C@H]2c1ccc2c(c1)OCO2`: “inactive”.
As to `CCCCCCCCCCCCCCC(=O)O`, the Potency result was “inactive”.
On the same count and under the same terms, next, `CC(C)=CCC/C(C)=C/C#N`: “inactive”; `CC1=NN(c2cccc(S(=O)(=O)O)c2)C(=O)C1`: “inactive”; `O=[N+]([O-])c1ccc(/C=N\O)o1`: “inactive”.
Consider `CC(C)C[C@@H](N)C(=O)O`, for which the activity change, negative = cytotoxicity is 1.4% [at 15.8 µM].
`CC(C)(C)c1ccc(-c2ccc(C(C)(C)C)cc2)cc1`: the Potency result is “inactive”.
`CCCC(C)C(=O)OCC` (stereo not given): the Potency entry was “inactive”.
As for `CCC(C)(CN(C)C)OC(=O)c1ccccc1` (stereo not given), the Potency result was “inactive”.
Turning to `NC(=O)Cc1cccc2ccccc12`, the Potency result was “inactive”.
Still for that read-out and setting: next, `C[N+](C)(C)CCCCCCCCCC[N+](C)(C)C`: “inactive”; `CC(=O)Nc1ccc(OCC(O)CNC(C)C)cc1` (stereo not given): “inactive”.
Turning to `CC(=O)NC(=O)c1ccccc1O`, the Potency result is “inactive”.
With `O=S(=O)(O)c1cccc2ccccc12`, the Potency result was “inactive”.
For the compound `CC(C)(C#N)Nc1nc(Cl)nc(NC2CC2)n1`, the Potency entry was “inactive”.
For `C[N+]12CCC(CC1)C(OC(=O)C(O)(c1ccccc1)c1ccccc1)C2` (stereo not given), the Potency entry was “inactive”.
Turning to `CCC(C)(CCCC(C)C)OC(C)=O` (stereo not given), the Potency entry was “inactive”.
On the same count and under the same terms, the entry for `N[C@H](C(=O)O)[C@@H](O)c1ccc(O)c(O)c1` is “inactive”.
Still for that read-out and setting: next, `CC(CC=O)CC(C)(C)C` (stereo not given): “inactive”.
Take `NC(=O)N1c2ccccc2CC(=O)c2ccccc21`: the Potency result is “inactive”.
For `CCOC(=O)OC(C)OC1=C(C(=O)Nc2ccccn2)N(C)S(=O)(=O)c2ccccc21` (stereo not given), the Potency result was “inactive”.
On to `C=C(C)C(=O)OCC1CCCO1` (stereo not given), for which the Potency result is “inactive”.
In the case of `Cc1ccc(C(=O)c2ccccc2)cc1`, the Potency entry is “inactive”.
Same read-out and setting: the entry for `CCCCCCCCN1CCCC1=O` is “inactive”.
With `C=CN1CCCCCC1=O`, the Potency result is “inactive”.
The same measure, in the same setting: the entry for `CC(C)NNC(=O)c1ccncc1` is “inactive”.
